Results published in PubChem BioAssay (NCATS).
Inconclusive results are not listed. Calls of active or inactive are those of the source. The call rests on the fitted dose curve; in most records, active means well fitted inhibition curve with a large enough effect; inconclusive means small, poorly fitted or top-dose-only effect; inactive means flat fitted curve, though single readings scatter. Where a SMILES comes first, the peptide text is derived from it.

Assays:
Assay in all cases: Cytotoxic Profiling of Annotated Libraries Using Quantitative High-Throughput Screening (AID 1296008); further: nearly all actives have a fitted effect of over 60% in size
Details in all cases: Five cell lines viability, CellTiter-Glo ATP luminescence, 48-72 h; max response: stronger effect = lower value
CRL-7250 = system: CRL-7250
Outline: (§1)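 Compounds were pin-transferred onto cells and incubated 48 or 72 hr at 37 degree Celsius, 95% humidity. CellTiter-Glo was added, plates sat 10 min at room temperature, then ATP-coupled luminescence was imaged as the viability read-out.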

HEK293 = system: HEK293
Outline: as §1

HaCat = system: HaCat
Outline: as §1

Measured: max response
On the % scale 0 is the no-effect control and ±100 the full control effect.

CCCC(=O)OCOC(=O)C1=C(C)NC(C)=C(C(=O)OC)C1c1cccc(Cl)c1Cl (centres undefined)
inactive: CRL-7250 4.76% | HEK293 0.879% | HaCat

CCCCN(CCN(CCCC)C(=O)N1CCOCC1)C(=O)N1CCOCC1
inactive: CRL-7250 -1.09% | HEK293 -9.35% | HaCat

CC(C)OP(=O)(CP(=O)(OC(C)C)OC(C)C)OC(C)C
inactive: CRL-7250 -7.87% | HEK293 -0.755% | HaCat

Cc1ccc(C(C)OC(=O)C2(C)CCC(C(=O)O)C2(C)C)cc1 (centres undefined)
inactive: CRL-7250 3.77% | HEK293 | HaCat

CSCC[C@H](NC(=O)[C@H](Cc1c[nH]c2ccccc12)NC(=O)CCNC(=O)OC(C)(C)C)C(=O)N[C@@H](CC(=O)O)C(=O)N[C@@H](Cc1ccccc1)C(N)=O
inactive: CRL-7250 0.728% | HEK293 0.664% | HaCat -2.67%

CCCC(=O)Nc1ccc(O)c(C(C)=O)c1
inactive: CRL-7250 -0.565% | HEK293 | HaCat

C[C@H]1C[C@H](O)c2ccsc2S1(=O)=O
inactive: CRL-7250 -0.46% | HEK293 3.47% | HaCat 2.62%

CCN(CC)CC(=O)Nc1c(C)cccc1C(=O)OC
inactive: CRL-7250 1.74% | HEK293 2.01% | HaCat

CCCCC(O)/C=C(C)/C=C/C=C/C(=O)N1CCCC1=O (centres undefined)
inactive: CRL-7250 0.43% | HEK293 1.86% | HaCat

O=C(O)C1CCC1
inactive: CRL-7250 | HEK293 -2.16% | HaCat 1.71%

OCCc1ccccc1
inactive: CRL-7250 4.7% | HEK293 -1.38% | HaCat -14.1%

CCOC(=O)Oc1ccc(CCNC(=O)[C@H](CCSC)NC(C)=O)cc1OC(=O)OCC
inactive: CRL-7250 | HEK293 -13% | HaCat -20.7%

CC(=O)N[C@@H](CO)C(=O)N[C@@H](CC(=O)O)C(=O)N[C@@H](CCCCN)C(=O)N1CCC[C@H]1C(=O)O (Ac-SDKP-OH)
inactive: CRL-7250 3.47% | HEK293 0.0413% | HaCat -26.1%

Cc1ccc2c(Cl)cc(Cl)c(O)c2n1
inactive: CRL-7250 -1.98% | HEK293 -23.5% | HaCat -10%

COC(=O)/C=C(/C)N
inactive: CRL-7250 -6.42% | HEK293 | HaCat

CC(=O)N1CCN(c2ccc(O)cc2)CC1
inactive: CRL-7250 -1.56% | HEK293 -2.95% | HaCat

CN(C)CCN(Cc1ccsc1)c1ccccn1
inactive: CRL-7250 -0.513% | HEK293 -3.25% | HaCat

O=C1NC(c2ccccc2)(c2ccccc2)C(=O)N1COP(=O)(O)O
inactive: CRL-7250 | HEK293 | HaCat -3.47%

Cc1cc(CCCOc2c(C)cc(-c3noc(C(F)(F)F)n3)cc2C)on1
inactive: CRL-7250 | HEK293 -24.5% | HaCat

Cc1cc(O)c2c(O)c3c(O)cccc3cc2c1
inactive: CRL-7250 | HEK293 -2.16% | HaCat

COc1ccc(CCC(C)=O)cc1
inactive: CRL-7250 -2.07% | HEK293 | HaCat

CC(CC(C#N)(c1ccccc1)C(C)C)N(C)C (centres undefined)
inactive: CRL-7250 -3.29% | HEK293 | HaCat

O=C(O)c1ccc(OCCN2CCCCC2)cc1
inactive: CRL-7250 4.52% | HEK293 -3.98% | HaCat

O=C(O)CCC(=O)OC[C@@H](NC(=O)C(Cl)Cl)[C@H](O)c1ccc([N+](=O)[O-])cc1
inactive: CRL-7250 -4.73% | HEK293 -21.8% | HaCat 0.154%

CCOC(=O)NNc1ccc(N(CC)CC(C)O)nn1 (centres undefined)
inactive: CRL-7250 2.28% | HEK293 | HaCat

Fc1ccc(C(c2ccc(F)cc2)N2CCNCC2)cc1
inactive: CRL-7250 | HEK293 -6.69% | HaCat -17.9%

CC(Oc1c(Cl)cccc1Cl)C1=NCCN1 (centres undefined)
inactive: CRL-7250 -2.82% | HEK293 4.99% | HaCat

CC(C)(C)C(=O)OCOC(=O)C1N2C(=O)CC2S(=O)(=O)C1(C)C (centres undefined)
inactive: CRL-7250 -2.99% | HEK293 | HaCat

O=C1CCCc2c(O)cccc21
inactive: CRL-7250 -3.71% | HEK293 -4.98% | HaCat

COc1cc(/C=C/C(N)=O)cc(OC)c1OC
inactive: CRL-7250 | HEK293 | HaCat 2.61%

O=C1CC(c2ccc(Cl)cc2)CC(=O)N1
inactive: all assays above

CCN(CC)C(=O)C1CN2CCc3cc(OC)c(OC)cc3C2CC1OC(C)=O (centres undefined)
inactive: CRL-7250 -9.43% | HEK293 | HaCat

NCC[C@H](O)C(=O)N[C@@H]1C[C@H](N)[C@@H](O[C@H]2O[C@H](CN)[C@@H](O)[C@H](O)[C@@H]2O)[C@H](O)[C@@H]1O[C@H]1O[C@H](CO)[C@@H](O)[C@H](N)[C@@H]1O
inactive: CRL-7250 -2.25% | HEK293 -4.69% | HaCat
